According to PubChem BioAssay (NCATS):
Inconclusive results are not listed. Calls of active or inactive are those of the source. Calls follow the shape of the dose curve; as a rule, active = well fitted inhibition curve with a large enough effect; inconclusive = small, poorly fitted or top-dose-only effect; inactive = flat fitted curve, though single readings scatter.

Tests used:
Assay in all cases: qHTS profiling for inhibitors of Plasmodium falciparum proliferation (AID 504749); also: nearly all actives have a fitted effect of over 60% in size
Details in all cases: P. falciparum in erythrocytes, SYBR Green DNA, 72 h; series mostly up to 28.7 µM
[1] = system: CP262
Summary of the method: (§1)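 Each compound contacts P. falciparum-infected red blood cells for 72 h at 37 C; lysis buffer (Tris, EDTA, saponin, Triton X, SYBR Green I) is added and fluorescence measured next morning; values normalized to controls.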

[2] = system: CP265
Summary of the method: as §1

[3] = system: CP266
Summary of the method: as §1

[4] = system: CP268
Summary of the method: as §1

[5] = system: CP269
Summary of the method: as §1

[6] = system: CP286
Summary of the method: as §1

[7] = system: CP291
Summary of the method: as §1

[8] = system: CP297
Summary of the method: as §1

[9] = system: CP305
Summary of the method: as §1

[10] = system: CP315
Summary of the method: as §1

[11] = system: CP325
Summary of the method: as §1

[12] = system: CP329
Summary of the method: as §1

[13] = system: DFO2036
Summary of the method: as §1

[14] = system: DIV14
Summary of the method: as §1

[15] = system: DIV17
Summary of the method: as §1

[16] = system: DIV30
Summary of the method: as §1

[17] = system: Dd2
Summary of the method: as §1

[18] = system: ECU
Summary of the method: as §1

[19] = system: FAB9
Summary of the method: as §1

[20] = system: GB4
Summary of the method: as §1

[21] = system: HB3
Summary of the method: as §1

[22] = system: ICS
Summary of the method: as §1

[23] = system: JCK
Summary of the method: as §1

[24] = system: N140
Summary of the method: as §1

[25] = system: P93_24
Summary of the method: as §1

[26] = system: P94_40
Summary of the method: as §1

[27] = system: PAD
Summary of the method: as §1

[28] = system: PC15
Summary of the method: as §1

[29] = system: PC49
Summary of the method: as §1

[30] = system: SC27B
Summary of the method: as §1

[31] = system: TAB109
Summary of the method: as §1

[32] = system: TAB113
Summary of the method: as §1

[33] = system: TAB165
Summary of the method: as §1

[34] = system: W2
Summary of the method: as §1

Measured: Potency

CCCC[C@H]1C(=O)N(c2ccccc2)N(c2ccc(O)cc2)C1=O
inactive: all assays above
